In PubChem BioAssay (NCI) one finds growth inhibition data, which are given here for 9 compounds.

“And” between values parts separate entries of the source, which are not always exact repeats. Identical values can stand only once. The panel holds about 79,000 compounds, 15% with a hit somewhere; the sample as a whole holds those more often. Unmarked numbers belong to inactive results. The source made the active and inactive calls. Rule as the data show it: active = growth inhibition above about 70%; inactive = the rest.

A short description of this assay: NCI Yeast Anticancer Drug Screen. Data for the rad50 strain (AID 155).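 Also: 0% = growth of vehicle-only cultures of the same strain.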 Particulars: S. cerevisiae rad50 strain growth inhibition, active compounds read high. Here is the method: Growth inhibition of yeast strains with defined genetic alterations is measured as a screen for potential anti-cancer activity. Selected strains with alterations in DNA damage repair or cell cycle control were exposed to compounds and growth inhibition was measured relative to vehicle treated controls. The strain used in this assay is rad50

Setting [1] is: at 5.0 µM (retest, dose inferred, filed as 0.5).
Where [2] appears, read: at 50.0 µM (retest, dose inferred, filed as 5.0).

For the compound `Oc1cccnc1[Se]`, the growth inhibition runs as follows: (at 1.2 µM) 2%; (at 3.7 µM) 6%; under setting [1], -15%; (at 11.0 µM) 60%; (at 33.0 µM) 98% (active); under setting [2], 55%. Besides, the growth inhibition is 99% (active) (at 50.0 µM) and 99% (active) (at 100.0 µM).

For `O=C1NC(=S)NC(=O)C1=Cc1ccc([N+](=O)[O-])o1`, the growth inhibition by setting is: (at 1.2 µM) 12%; (at 3.7 µM) 17%; under setting [1], 25%; (at 11.0 µM) 36%; (at 33.0 µM) 66%; under setting [2], 69%. Moreover, the growth inhibition (at 50.0 µM) was 77.6% (active) and the growth inhibition (at 100.0 µM) was 87% (active).

Regarding `CN(C)CCSC1=Nc2ccc(Cl)cc2C(c2ccccc2Cl)=NC1`, the growth inhibition is, setting by setting: (at 1.2 µM) -1%; (at 3.7 µM) 2%; under setting [1], 12%; (at 11.0 µM) 2%; (at 33.0 µM) 8%; under setting [2], 47%. Further, the growth inhibition by setting is: (at 50.0 µM) 61.8% and 39.5%; (at 100.0 µM) 51%.

For `CNC1=C(C)C(=O)C2=C(C1=O)C(COC(N)=O)C1(O)C3C(CN21)N3C` (configuration not stated), the growth inhibition is, setting by setting: under setting [1], 13%; under setting [2], 83% (active); (at 50.0 µM) 72% (active).

On to `O=c1ccn(C2OC(CO)C(O)C2O)c(=O)[n]1[Hg][c]1ccccc1` (configuration not stated), for which the growth inhibition was 99% (active) under setting [1], 99% (active) under setting [2] and 90.8% (active) (at 50.0 µM).

In the case of `CCC[CH2][Sn]1([CH2]CCC)[O]Cc2nc(C)ccc2[O]1`, the growth inhibition was 27% under setting [1], 92% (active) under setting [2] and 77.5% (active) (at 50.0 µM).

`O=C(O)C1(c2ccccc2)OC1c1ccccc1` (configuration not stated): the growth inhibition is 2% under setting [1], 67% under setting [2] and 47% (at 50.0 µM).

With `NCC(O)c1cccc(O)c1` (configuration not stated), the growth inhibition was -18% under setting [1], 77% (active) under setting [2] and 70.3% (active) (at 50.0 µM).

For the compound `CCC[CH2][Pb]([CH2]CCC)([O]C(C)=O)[O]C(C)=O`, the growth inhibition is 99% (active) under setting [1], 99% (active) under setting [2] and 90% (active) (at 50.0 µM).
